Laboratory results from PubChem BioAssay (Tox21).
Inconclusive results are not listed. The source made the active and inactive calls. Unless noted, calls follow the shape of the dose curve; as a rule, active = well fitted curve in the direction sought with a large enough effect in the repeat runs; inconclusive = weak or mixed curves; inactive = no such curve, though single readings can be large; an effect the other way counts as inactive or inconclusive.

Columns and labels:
[1] = qHTS assay to identify small molecule antagonists of the androgen receptor (AR) signaling pathway using the MDA cell line in the presence of 0.5 nM R1881 - cell viability counter screen (AID 1259242); also: nearly all actives have a fitted effect of over 45% in size; also: potency is read from the fitted curve at half-maximal effect; as to viability change, negative = cytotoxic: % is scaled to controls: 0 for no effect and ±100 for the full control effect
Method in brief: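 Live-cell protease activity was measured by CellTiter-Fluor fluorescence after 30 min. Before that, MDA-kb2 MMTV-luciferase cells had 16 hr at 37C without CO2, exposed to test compounds and 0.5 nM R1881 final.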

[2] = qHTS assay to identify small molecule HDAC inhibitors - cell viability counter screen (AID 1259365); also: series mostly up to about 92 µM; % is scaled to controls: 0 for no effect and ±100 for the full control effect; nearly all actives have a fitted effect of over 50% in size
Method in brief: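 Counter screen in wild-type HCT-116 cells: compounds dissolved in DMSO are pin-transferred onto overnight-plated cells and left 2hr at 37C. ATP-based CellTiter-Glo luminescence then measures viable cells.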

[3] = qHTS assay to identify small molecule antagonists of the sonic hedgehog signaling (Shh) pathway - cell viability counter screen (AID 1259367); also: nearly all actives have a fitted effect of over 55% in size; also: potency is read from the fitted curve at half-maximal effect; as to viability change, negative = cytotoxic: % is scaled to controls: 0 for no effect and ±100 for the full control effect
Method in brief: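 Fluorescence read-out (CellTiter-Fluor, 1 hr at 37C) taken after 23 hr compound treatment of 3T3 Gli1-Luc cells stimulated with conditioned medium. Cells were seeded at 2,000 per well and pre-incubated 4 hr.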

[4] = target: Estrogen receptor beta (Homo sapiens) (UniProt Q92731); assay: qHTS assay to identify small molecule antagonists of the estrogen receptor beta (ER-beta) signaling pathway (AID 1259378; active = well fitted inhibition curve with a large enough effect in the signal ratio in the repeat runs, not every such curve was filed as active; the % refers to the signal ratio; also: potency is read from the fitted curve at half-maximal effect)
Chain of Estrogen receptor beta (Homo sapiens) (Q92731 whole entry, looked up, the tested form may be a part): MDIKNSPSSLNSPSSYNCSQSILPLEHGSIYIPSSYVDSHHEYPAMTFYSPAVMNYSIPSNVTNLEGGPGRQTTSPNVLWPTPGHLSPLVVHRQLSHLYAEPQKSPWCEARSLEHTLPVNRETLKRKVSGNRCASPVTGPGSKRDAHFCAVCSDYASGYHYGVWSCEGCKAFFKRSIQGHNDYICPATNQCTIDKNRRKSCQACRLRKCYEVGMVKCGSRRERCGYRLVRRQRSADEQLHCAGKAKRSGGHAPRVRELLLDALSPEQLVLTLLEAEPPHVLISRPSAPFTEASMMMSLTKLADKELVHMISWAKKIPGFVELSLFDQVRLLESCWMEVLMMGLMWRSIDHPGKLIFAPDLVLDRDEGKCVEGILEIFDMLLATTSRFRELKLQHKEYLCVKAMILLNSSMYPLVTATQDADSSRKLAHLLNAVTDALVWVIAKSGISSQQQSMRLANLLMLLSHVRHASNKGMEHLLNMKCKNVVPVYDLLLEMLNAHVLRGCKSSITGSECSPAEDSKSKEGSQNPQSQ
Method in brief: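 ER-beta-UAS-bla HEK293T cells in 2% charcoal-stripped FBS medium treated with compound plus 1nM final 17-beta-estradiol for 16 hr at 37C. Beta-lactamase reporter read by FRET substrate fluorescence after 2 hours at room temperature.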

[5] = qHTS assay to identify small molecule agonists of the androgen receptor (AR) signaling pathway in the presence of an antagonist - cell viability counter screen (AID 1259379); also: nearly all actives have a fitted effect of over 25% in size; also: potency is read from the fitted curve at half-maximal effect
Method in brief: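 Cytotoxicity counter-screen run in the same wells as the nilutamide-challenged (3.0 µM final) AR agonist assay in MDA-kb2 cells. Compounds tested at 15 concentrations for 16 h, 37 °C without CO2; CellTiter-Fluor fluorescence read.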

[6] = qHTS assay to identify small molecule antagonists of the estrogen receptor beta (ER-beta) signaling pathway - cell viability counter screen (AID 1259382); also: nearly all actives have a fitted effect of over 55% in size; also: potency is read from the fitted curve at half-maximal effect
Method in brief: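 Cytotoxicity was measured in the same wells by CellTiter-Glo luminescence after 30 min at room temperature. Cells were ER-beta-bla HEK293T in charcoal-stripped serum, given compound together with 1 nM E2 and incubated 16 h at 37C.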

[7] = qHTS assay to identify small molecule agonists or antagonists of the thyroid stimulating hormone receptor (TSHR) signaling pathway - wild type cell line counter screen (AID 1259384; calls by dose curve; also: % is scaled to controls: 0 for no effect and ±100 for the full control effect)
Method in brief: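 Wild-type Hek293 cells, 800/well, 18 h at 37C, then compound with Ro20-1724 for 30 min RT. cAMP by HTRF (cAMP-d2/anti-cAMP cryptate), 1 h RT, fluorescence read. 15 concentrations, triplicates.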

[8] = target: Thyrotropin receptor (Homo sapiens) (UniProt P16473); assay: qHTS assay to identify small molecule antagonists of the thyroid stimulating hormone receptor (TSHR) signaling pathway (AID 1259385; calls by dose curve; also: % is scaled to controls: 0 for no effect and ±100 for the full control effect; nearly all actives have a fitted effect of over 20% in size)
Chain of Thyrotropin receptor (Homo sapiens) (P16473 whole entry, looked up): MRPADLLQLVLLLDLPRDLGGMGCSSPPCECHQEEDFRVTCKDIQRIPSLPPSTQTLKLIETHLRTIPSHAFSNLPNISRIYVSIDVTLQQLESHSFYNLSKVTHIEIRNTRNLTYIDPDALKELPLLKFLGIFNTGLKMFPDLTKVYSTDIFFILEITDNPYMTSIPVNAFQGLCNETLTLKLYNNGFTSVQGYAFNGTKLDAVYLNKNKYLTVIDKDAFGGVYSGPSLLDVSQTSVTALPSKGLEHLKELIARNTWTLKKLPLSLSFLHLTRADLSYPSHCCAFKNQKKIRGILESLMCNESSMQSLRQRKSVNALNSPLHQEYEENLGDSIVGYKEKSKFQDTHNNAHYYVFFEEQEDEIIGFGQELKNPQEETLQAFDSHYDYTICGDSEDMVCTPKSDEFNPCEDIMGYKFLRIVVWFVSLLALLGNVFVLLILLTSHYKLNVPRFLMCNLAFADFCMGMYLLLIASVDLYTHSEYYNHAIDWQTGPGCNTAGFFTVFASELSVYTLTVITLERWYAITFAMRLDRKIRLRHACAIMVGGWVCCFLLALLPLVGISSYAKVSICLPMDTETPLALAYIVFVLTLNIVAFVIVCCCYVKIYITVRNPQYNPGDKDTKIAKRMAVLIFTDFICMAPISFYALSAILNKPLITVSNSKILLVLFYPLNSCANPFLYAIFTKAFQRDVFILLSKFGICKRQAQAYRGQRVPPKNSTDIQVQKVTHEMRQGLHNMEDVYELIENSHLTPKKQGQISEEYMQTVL
Method in brief: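 TSHR-HEK293 cells (800/well) plated 18 h, then compounds with Ro20-1724 and TSH at 1.5 ng/mL final, 30 min at room temperature. cAMP quantified by HTRF (cAMP-d2/anti-cAMP-cryptate, 1 h); 15 concentrations in triplicate.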

[9] = qHTS assay to identify small molecule agonists of the estrogen receptor alpha (ER-alpha) signaling pathway in the presence of an antagonist - cell viability counter screen (AID 1259386); also: series mostly up to about 92 µM; % is scaled to controls: 0 for no effect and ±100 for the full control effect; nearly all actives have a fitted effect of over 30% in size
Method in brief: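 Compounds tested at 15 concentrations for 22 h at 37C alongside 10.0nM (final) ICI-182,780 antagonist, in VM7Luc4E2 cells grown in phenol red-free, charcoal-stripped medium. Viability read by CellTiter-Fluor fluorescence after 1 h reagent incubation.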

[10] = qHTS assay to identify small molecule HDAC inhibitors (AID 1259364); also: top concentration of the series differs between compounds; % is scaled to controls: 0 for no effect and ±100 for the full control effect; nearly all actives have a fitted effect of over 45% in size
Method in brief: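 Luminescence read after 30 min room-temperature HDAC-Glo incubation measures cellular class I/II HDAC activity. Compounds were applied for 2 hr at 37 C to HCT-116 wild-type cells seeded the day before.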

[11] = qHTS assay to identify small molecule agonists of the sonic hedgehog signaling (Shh) pathway (AID 1259368; calls by dose curve;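 also: NIH/3T3-derived 3T3Gli1-Luc cells carrying a stable Gli1-driven firefly luciferase reporter; series mostly up to about 92 µM; % is scaled to controls: 0 for no effect and ±100 for the full control effect; nearly all actives have a fitted effect of over 15% in size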)
Method in brief: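 Luminescence was read after 30 min at room temperature with luciferase reagent. Before that, 3T3Gli1-Luc cells (NIH/3T3 clone, stable Gli1-Luc reporter; 2,000/well) were exposed to compounds for 24 hr at 37C, 5% CO2, compounds being added 4 hr post-plating.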

[12] = qHTS assay to identify small molecule antagonists of the sonic hedgehog signaling (Shh) pathway (AID 1259369; calls by dose curve; also: nearly all actives have a fitted effect of over 45% in size; also: potency is read from the fitted curve at half-maximal effect)
Method in brief: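 Antagonist mode: compound added to 3T3 Gli1-Luc cells followed by conditioned-medium stimulation, 24 h at 37 C, 5% CO2. Inhibition taken as loss of Gli1-driven luciferase luminescence.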

[13] = qHTS assay to identify small molecule agonists of the sonic hedgehog signaling (Shh) pathway - cell viability counter screen (AID 1259366); also: nearly all actives have a fitted effect of over 50% in size; also: potency is read from the fitted curve at half-maximal effect
Method in brief: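 Cells are plated at 2,000 per well and left 4hr at 37C, 5% CO2 before compound addition. After 23hr of treatment, CellTiter-Fluor reagent is added for 1hr at 37C and fluorescence is measured.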

[14] = target: Estrogen receptor beta (Homo sapiens) (UniProt Q92731); assay: qHTS assay to identify small molecule agonists of the estrogen receptor beta (ER-beta) signaling pathway (AID 1259377; active = well fitted activation curve with a large enough effect in the signal ratio in the repeat runs, not every such curve was filed as active; the % refers to the signal ratio; also: % is scaled to controls: 0 for no effect and ±100 for the full control effect)
Method in brief: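 Agonist mode cell assay in GripTite HEK293T cells expressing an ER-beta fusion that drives beta-lactamase from an Upstream Activator Sequence; 16 hr compound exposure at 37C, then 2 h LiveBLAzer B/G FRET substrate at room temperature, fluorescence read-out.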

[15] = qHTS assay to identify small molecule agonists of the estrogen receptor beta (ER-beta) signaling pathway - cell viability counter screen (AID 1259380); also: potency is read from the fitted curve at half-maximal effect; nearly all actives have a fitted effect of over 30% in size
Method in brief: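 Cell viability counter screen: CellTiter-Glo luminescence (30 min, room temperature) measured in the same wells as the beta-lactamase readout, after 16 hr compound exposure at 37C of ER-beta-bla HEK293T cells in 2% charcoal-stripped FBS medium.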

[16] = target: Estrogen receptor (Homo sapiens) (UniProt P03372); assay: qHTS assay to identify small molecule agonists of the estrogen receptor alpha (ER-alpha) signaling pathway in the presence of an antagonist (AID 1259383; calls by dose curve; also: top concentration of the series differs between compounds; % is scaled to controls: 0 for no effect and ±100 for the full control effect; nearly all actives have a fitted effect of over 15% in size)
Chain of Estrogen receptor (Homo sapiens) (P03372 whole entry, looked up): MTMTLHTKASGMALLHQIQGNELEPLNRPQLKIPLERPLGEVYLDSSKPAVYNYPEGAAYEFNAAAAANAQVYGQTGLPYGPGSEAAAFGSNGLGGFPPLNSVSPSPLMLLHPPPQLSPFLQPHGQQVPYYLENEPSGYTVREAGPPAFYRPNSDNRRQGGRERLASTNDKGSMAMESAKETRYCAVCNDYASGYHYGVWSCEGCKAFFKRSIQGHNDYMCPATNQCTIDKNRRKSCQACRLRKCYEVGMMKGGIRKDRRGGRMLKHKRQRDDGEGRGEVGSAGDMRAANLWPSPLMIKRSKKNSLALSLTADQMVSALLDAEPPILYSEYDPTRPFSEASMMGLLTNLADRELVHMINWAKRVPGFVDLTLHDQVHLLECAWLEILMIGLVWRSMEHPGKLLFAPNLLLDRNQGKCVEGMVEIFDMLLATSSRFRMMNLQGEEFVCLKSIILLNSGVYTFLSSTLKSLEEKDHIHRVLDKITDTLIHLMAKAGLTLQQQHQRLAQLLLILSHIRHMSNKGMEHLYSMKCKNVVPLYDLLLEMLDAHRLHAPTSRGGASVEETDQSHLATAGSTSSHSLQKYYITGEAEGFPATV
Method in brief: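 Agonist-mode confirmation run in the presence of 10.0nM (final) ICI-182,780 antagonist. The reporter was ERE-driven luciferase in VM7Luc4E2 cells, grown in charcoal-stripped serum. Cells were exposed to 15-concentration compound series for 22hr, then ONE-Glo luminescence was read.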

[17] = target: Estrogen receptor (Homo sapiens) (UniProt P03372); assay: qHTS assay to identify small molecule antagonists of the estrogen receptor alpha (ER-alpha) signaling pathway using the BG1 cell line in the presence of 0.1 nM 17-beta-estradiol (AID 1259244); also: % is scaled to controls: 0 for no effect and ±100 for the full control effect; nearly all actives have a fitted effect of over 50% in size
Method in brief: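 Luciferase luminescence (ONE-Glo, 30 min at room temperature) was read after 22 hr at 37C exposure to compounds plus 17beta-estradiol at 0.1 nM final. Cells were VM7Luc4E2 with endogenous ER-alpha and an ERE-driven luciferase, pre-cultured 5 days in hormone-depleted medium.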

[18] = target: Androgen receptor (Homo sapiens) (UniProt P10275); assay: qHTS assay to identify small molecule agonists of the androgen receptor (AR) signaling pathway in the presence of an antagonist (AID 1259381; calls by dose curve; also: % is scaled to controls: 0 for no effect and ±100 for the full control effect; nearly all actives have a fitted effect of over 15% in size)
Chain of Androgen receptor (Homo sapiens) (P10275 whole entry, looked up): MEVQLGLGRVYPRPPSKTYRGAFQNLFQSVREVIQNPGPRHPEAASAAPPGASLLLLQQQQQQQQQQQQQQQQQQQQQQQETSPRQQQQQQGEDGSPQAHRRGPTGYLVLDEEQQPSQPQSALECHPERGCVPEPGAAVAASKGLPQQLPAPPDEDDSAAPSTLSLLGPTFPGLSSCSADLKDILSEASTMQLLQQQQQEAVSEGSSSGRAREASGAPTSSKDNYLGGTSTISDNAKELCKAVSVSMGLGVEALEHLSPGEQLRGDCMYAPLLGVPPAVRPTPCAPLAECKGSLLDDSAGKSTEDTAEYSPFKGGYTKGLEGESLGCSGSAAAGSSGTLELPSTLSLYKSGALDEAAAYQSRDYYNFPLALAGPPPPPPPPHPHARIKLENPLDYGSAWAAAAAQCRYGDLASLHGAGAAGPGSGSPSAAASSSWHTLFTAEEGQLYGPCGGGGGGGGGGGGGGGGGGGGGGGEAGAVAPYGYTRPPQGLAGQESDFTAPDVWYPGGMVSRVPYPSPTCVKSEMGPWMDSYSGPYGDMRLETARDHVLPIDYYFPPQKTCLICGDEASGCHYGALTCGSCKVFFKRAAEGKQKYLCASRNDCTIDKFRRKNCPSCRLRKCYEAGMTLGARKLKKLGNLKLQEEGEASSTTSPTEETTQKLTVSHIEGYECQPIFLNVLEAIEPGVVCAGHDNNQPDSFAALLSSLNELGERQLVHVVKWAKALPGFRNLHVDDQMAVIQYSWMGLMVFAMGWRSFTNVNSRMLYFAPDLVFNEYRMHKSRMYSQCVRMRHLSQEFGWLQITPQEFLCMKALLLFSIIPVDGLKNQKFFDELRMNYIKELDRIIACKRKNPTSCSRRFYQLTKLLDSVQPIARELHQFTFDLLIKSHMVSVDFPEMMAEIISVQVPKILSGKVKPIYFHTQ
Method in brief: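 Agonist-mode confirmation run against 3.0 uM final nilutamide: compounds titrated at 15 concentrations onto MDA-kb2 MMTV-luciferase reporter cells. Luminescence measured with ONE-Glo following 16 hr incubation, 37C, 0% CO2.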

CC(C)OC(=O)c1cc(C(=O)OC(C)C)cc([N+](=O)[O-])c1
inactive: Potency [1] | Potency [2] | Potency [3] | Potency [4] | Potency [5] | Potency [6] | outcome [7] | Potency [8] | Potency [9]

CCCCCCC(C)Nc1ccc(Nc2ccccc2)cc1 (configuration not stated)
inactive: Potency [1] | Potency [10] | Potency [2] | Potency [11] | Potency [5]
active: Potency [12] 27.3 µM | Potency [4] 48.6 µM

COC(=O)[C@]1(C)CCC[C@@]2(C)[C@H]1CC=C1C=C(C(C)C)CC[C@@H]12
inactive: Potency [1] | Potency [10] | Potency [13] | Potency [3] | Potency [11] | Potency [12] | Potency [14] | Potency [5] | Potency [6] | outcome [7] | Potency [8] | Potency [9]
active: Potency [15] 68.6 µM

O=C1NCN(c2ccccc2)C12CCN(CCCC(c1ccc(F)cc1)c1ccc(F)cc1)CC2
inactive: Potency [2] | Potency [11] | outcome [7] | Potency [8] | Potency [9]
active: Potency [1] 29.8 µM | Potency [5] 29.8 µM | Potency [6] 26.6 µM

c1cc2c3c(c1)ccc1cccc(c13)C2
inactive: Potency [1] | Potency [10] | Potency [2] | Potency [13] | Potency [3] | Potency [11] | Potency [5] | Potency [6] | outcome [7] | Potency [9]

S=C(SSSSSSC(=S)N1CCCCC1)N1CCCCC1
active: Potency [13] 5.35 µM | Potency [3] 7.56 µM | Potency [4] 13.4 µM
inactive: viability change, negative = cytotoxic [1] -10.8% [at 19 µM] | activity change, negative = inhibition [10] -8.72% [at 19 µM] | activity change [11] -10.5% [at 18.9 µM, active compounds read high] | activity change, negative = cytotoxicity [5] -6.95% [at 19 µM] | activation [16] 7.24% [at 19 µM]

Cc1c(-c2ccc(O)cc2)n(Cc2ccc(OCCN3CCCCCC3)cc2)c2ccc(O)cc12
active: Potency [1] 29.8 µM | Potency [13] 13.3 µM | Potency [3] 26.6 µM | Potency [12] 11.9 µM | Potency [5] 29.8 µM | Potency [15] 29.8 µM | Potency [6] 26.6 µM
inactive: Potency [10] | Potency [2] | Potency [9]

Oc1c(Br)cc(Br)c2cccnc12
inactive: Potency [1] | Potency [2] | Potency [11] | Potency [16] | outcome [7] | Potency [8] | Potency [9]
active: Potency [13] 7.5 µM | Potency [12] 2.37 µM | Potency [15] 1.19 µM

CNCC[C@H](Oc1cccc2ccccc12)c1cccs1
inactive: Potency [10] | Potency [11] | outcome [7] | Potency [8] | Potency [9]
active: Potency [1] 26.6 µM | Potency [13] 26.6 µM | Potency [3] 33.5 µM | Potency [12] 2.37 µM | Potency [5] 29.8 µM | Potency [15] 16.8 µM | Potency [6] 13.3 µM

O[C@@H](c1cc(C(F)(F)F)nc2c(C(F)(F)F)cccc12)[C@H]1CCCCN1
inactive: Potency [17] | Potency [10] | Potency [11] | Potency [14] | Potency [16] | outcome [7] | Potency [9]
active: Potency [13] 29.8 µM | Potency [3] 29.8 µM | Potency [12] 23.7 µM | Potency [15] 21.1 µM | Potency [6] 16.8 µM

CCCCCCCCCCOCC(O)CN (configuration not stated)
active: Potency [12] 11.9 µM | Potency [15] 26.6 µM | Potency [6] 26.6 µM
inactive: Potency [17] | Potency [10] | Potency [2] | Potency [3] | Potency [11] | Potency [18] | Potency [16] | outcome [7] | Potency [8] | Potency [9]
